Source: PubChem BioAssay AID1745845 (National Center for Advancing Translational Sciences (NCATS), 2022)
The campaign covered roughly 360,000 compounds. About 2,600 (0.72%) were called active. Inconclusive results (about 5%) are left out. Calls follow the shape of the dose curve; as a rule, active = well fitted inhibition curve with a large enough effect; inconclusive = small, poorly fitted or top-dose-only effect; inactive = no such curve, though single readings can be large or run the other way. For the sample, actives were picked, then their nearest neighbours and some compounds at random.

Assay: Primary qHTS for Inhibitors of ATXN expression; also: nearly all actives have a fitted effect of over 55% in size
Details: HEK-293 ATXN2-luciferase reporter, luminescence, 24 h; series mostly up to 57 µM
Procedure, shortened: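 qHTS (up to 57 uM final) was run with 24 h compound exposure of reporter cells at 37 °C. Each well was multiplexed: SteadyGlo luminescence measured ATXN2-luciferase expression after a fluorogenic Gly-Phe-AFC viability readout (25 uM final).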
Potency is read from the fitted curve at half-maximal effect.

Potency, active:
CC(=O)Nc1ccc(Nc2c3ccccc3nc3ccccc23)cc1 2.51 µM, C/C(=N\NC(=O)c1ccccc1F)c1ccccn1 3.98 µM, Cc1c(Cl)c([N+](=O)[O-])nn1Cc1ccc(C(=O)N/N=C\c2cc(Cl)ccc2O)o1 2.82 µM, CO[C@@H]1[C@@H](O)[C@H](O)[C@@H](n2c3c(Cl)cccc3c3c4c(c5c6cccc(Cl)c6[nH]c5c32)C(=O)NC4=O)O[C@@H]1CO 0.273 µM, CN(O)C(=S)c1ccccc1 3.98 µM, COc1ccc2cc1Oc1ccc(cc1)C[C@H]1c3cc(c(OC)cc3CCN1C)Oc1c(O)c(OC)cc3c1[C@H](C2)N(C)CC3 25.1 µM, CCn1c(/C=C/c2ccc([N+](=O)[O-])o2)nc2ccccc2c1=O 8.91 µM, O=C(NC1=CC(=O)c2ccccc2C1=O)c1ccccc1 7.94 µM

Potency, inactive:
COCOCCn1cc(CN2CCS(=O)(=O)N(Cc3ccc(-c4cccc(N(C)C)c4)cc3)C(CC(C)C)C2=O)nn1 (stereo not drawn), CCc1ccc(C=C2SC(=S)NC2=O)cc1, CN(Cc1ccccc1)c1ncnc2onc(-c3ccc(F)cc3)c12, COc1cccc2[nH]c(C(=O)NCCc3ccccc3)cc12, CCCNC(=O)CCC(=O)N1Cc2ccccc2Oc2ncccc21, O=C(NC(=O)c1ccccc1)Nc1ccccc1O, COc1ccc(-c2c(C)c3ccc(O)c(CN4CCCC4)c3oc2=O)cc1OC, COCC(C)NS(=O)(=O)c1ccc(N2CCCCS2(=O)=O)cc1 (stereo not drawn), CCn1c(-c2nonc2N)nc2c(C#CC(C)(C)O)ncc(OC[C@H]3CCCNC3)c21, CC(Oc1ccc(Br)cc1)C(=O)NC1CCCCCC1 (stereo not drawn), COc1cccc(CNCc2c(C(=O)O)n(Cc3ccc(C)cc3)c3cc(C)ccc23)c1OC, CC(C)OCCCn1c(SCC(=O)c2ccccc2)nc2c(sc3ccccc32)c1=O, Cn1c(=O)nc2n(-c3ccc(Br)cc3)c3cccc(Cl)c3cc-2c1=O, O=C(N/N=C/c1ccccn1)C12CC3CC(CC(C3)C1)C2, Cc1ccc(CNC(=O)CCc2c(C)nc3nc(CNC(=O)OC(C)(C)C)nn3c2C)cc1, COC(=O)c1nc(NC(=O)c2ccccc2)n[nH]1, COC(=O)c1sc(NC(=S)NC(=O)c2ccc(C)cc2)nc1C, COc1ccc(C2CC(c3ccccc3)=NN2C(=O)COC(=O)COc2ccccc2)cc1 (stereo not drawn), Cn1cc(C(=O)c2ccc(Cl)cc2Cl)cc1C(=O)NN, CCOc1ccc(NC(=O)Cn2c(C)ccc(C#N)c2=O)cc1, Cc1ccc(-n2c(SCC(=O)N/N=C/C=C/c3ccccc3[N+](=O)[O-])nc3ccccc3c2=O)cc1, CC[C@]12C=CCN3CC[C@@]4(c5cc([C@@]6(C(=O)OC)C[C@H]7C[C@@H](C(C)(F)F)CN(Cc8c6[nH]c6ccccc86)C7)c(OC)cc5N(C)[C@H]4[C@@](O)(C(=O)OC)[C@H]1OC(C)=O)[C@@H]32, O=C1CC(c2ccc(F)cc2F)c2cc3c(cc2N1)OCO3 (stereo not drawn), Cc1cc(O)ccc1-c1cc(C(=O)NCc2cc(C(F)(F)F)cc(C(F)(F)F)c2)[nH]n1, CCOc1ccc(CNC(=O)c2cccc(Nc3nc4ccccc4n4nnnc34)c2)cc1OC, COc1cccc(CNC(=O)C(=O)NCC(c2cccs2)S(=O)(=O)c2ccccc2)c1 (stereo not drawn), COc1ccc(/C=C2\SC(=O)N(CCC(=O)NC3CCS(=O)(=O)C3)C2=O)cc1 (stereo not drawn), Cc1cccc(C(C)C)c1NC(=O)C(NS(=O)(=O)c1cccc2nsnc12)c1ccccc1 (stereo not drawn), COc1ccccc1N1CCN(c2ncnc3onc(-c4ccc(F)cc4)c23)CC1, Cc1ccccc1-c1nc(SCC(=O)N(C)c2ccccc2)c2c(=O)n(C)c(=O)n(C)c2n1, CC(C)(C)NC(=O)NC(=O)COC(=O)Cc1ccc(Cl)cc1Cl, COc1ccc(NC(=O)Nc2cccc(-c3noc(C)n3)c2)cc1, Cc1cc(C)n(-c2c(F)c(F)c(COC(=O)c3ccccc3)c(F)c2F)n1, CC1=NNC(=O)C1CCC(=O)N/N=C(\C)c1ccc(Cl)cc1 (stereo not drawn), CCOCCCNC(=O)c1cn(CC)c2ccc(S(=O)(=O)N3CCc4ccccc4C3)cc2c1=O, CCOC(=O)c1cc2c(=O)n3ccccc3nc2n(Cc2ccco2)c1=NC(=O)c1ccc(F)cc1, Cc1cc(C(=O)COC(=O)CCCN2C(=O)c3ccccc3C2=O)c(C)n1C, CC1(C)[C@H](O[C@H]2O[C@H](C(=O)O)[C@@H](O)[C@H](O)[C@H]2O[C@@H]2O[C@H](C(=O)O)[C@@H](O)[C@H](O)[C@H]2O)CC[C@@]2(C)[C@H]1CC[C@]1(C)[C@H]2C(=O)C=C2[C@H]3C[C@@](C)(C(=O)O)CC[C@]3(C)CC[C@]21C, COc1ccc(C(CCNCc2ccccc2F)c2ccc(F)cc2)cc1 (stereo not drawn), CCN(CC)CCN(C(=O)c1cccc([N+](=O)[O-])c1)c1nc2ccc(OC)cc2s1, CC(Nc1ccc(-c2nc(-c3ccco3)no2)cc1[N+](=O)[O-])c1ccccc1 (stereo not drawn), CC(=O)O[C@]1(C(C)=O)CC[C@@H]2[C@@H]3C[C@H](C)C4=CC(=O)CC[C@]4(C)[C@H]3CC[C@@]21C, COC(=O)c1cc(OC)ccc1-c1ccc(OC)cc1, CCOc1cccc2c1N[C@@H](c1ccc(C(=O)O)cc1)[C@H]1CC=C[C@@H]21, Cc1cc2c(cc1C)C(c1cccc(OC(C)C)c1)CC(=O)N2 (stereo not drawn)
